# Reference: the supplement of paper PMC4466140
# Experiments:
# Assay in all cases: SPOT peptide array binding signal intensity (averaged, normalized) (arbitrary units (background-subtracted, floor 0; scale differs between SH3 domains)); higher = stronger binding of the SH3 domain to the peptide
# CaNbp2 = molecular target: CaNbp2
# Method in brief: (§1)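 Four yeast species supplied the SH3 domains, which were expressed as GST fusions in E. coli BL21(DE3) and purified on glutathione Sepharose. Incubation with cellulose membranes carrying synthetic 15-mer peptides, cysteines exchanged for serines, ran overnight at 4°C at 10 μg/ml in TBS-based blocking buffer. Binding signal is reported as normalized, background-subtracted spot intensity averaged over replicates, in arbitrary units not shared between domains.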
# CaRvs167 = molecular target: CaRvs167
# Method in brief: as §1
# CaRvs167-3 = molecular target: CaRvs167-3
# Method in brief: as §1
# CaSho1 = molecular target: CaSho1
# Method in brief: as §1
# CaSla1-D1-D2 = molecular target: CaSla1-D1-D2
# Method in brief: as §1
# CaSla1-D3 = molecular target: CaSla1-D3
# Method in brief: as §1
# ScAbp1 = molecular target: ScAbp1
# Method in brief: as §1
# ScBbc1 = molecular target: ScBbc1
# Method in brief: as §1
# ScBem1-D1 = molecular target: ScBem1-D1
# Method in brief: as §1
# ScBzz1-D1 = molecular target: ScBzz1-D1
# Method in brief: as §1
# ScBzz1-D2 = molecular target: ScBzz1-D2
# Method in brief: as §1
# ScCyk3 = molecular target: ScCyk3
# Method in brief: as §1
# ScFus1 = molecular target: ScFus1
# Method in brief: as §1
# ScHof1 = molecular target: ScHof1
# Method in brief: as §1
# ScHse1 = molecular target: ScHse1
# Method in brief: as §1
# ScLsb1 = molecular target: ScLsb1
# Method in brief: as §1
# ScLsb2 = molecular target: ScLsb2
# Method in brief: as §1
# ScLsb3 = molecular target: ScLsb3
# Method in brief: as §1
# ScLsb4 = molecular target: ScLsb4
# Method in brief: as §1
# ScMyo3 = molecular target: ScMyo3
# Method in brief: as §1
# ScMyo5 = molecular target: ScMyo5
# Method in brief: as §1
# ScNbp2 = molecular target: ScNbp2
# Method in brief: as §1
# ScPex13 = molecular target: ScPex13
# Method in brief: as §1
# ScRvs167 = molecular target: ScRvs167
# Method in brief: as §1
# ScSho1 = molecular target: ScSho1
# Method in brief: as §1
# ScSla1-D1-D2 = molecular target: ScSla1-D1-D2
# Method in brief: as §1
# ScSla1-D3 = molecular target: ScSla1-D3
# Method in brief: as §1
# SpAbp1-D1 = molecular target: SpAbp1-D1
# Method in brief: as §1
# SpBbc1 = molecular target: SpBbc1
# Method in brief: as §1
# SpBzz1-D1 = molecular target: SpBzz1-D1
# Method in brief: as §1
# SpBzz1-D2 = molecular target: SpBzz1-D2
# Method in brief: as §1
# SpCyk3 = molecular target: SpCyk3
# Method in brief: as §1
# SpHof1 = molecular target: SpHof1
# Method in brief: as §1
# SpHof1-2 = molecular target: SpHof1-2
# Method in brief: as §1
# SpHof1-3 = molecular target: SpHof1-3
# Method in brief: as §1
# SpHse1 = molecular target: SpHse1
# Method in brief: as §1
# SpLsb1 = molecular target: SpLsb1
# Method in brief: as §1
# SpLsb4 = molecular target: SpLsb4
# Method in brief: as §1
# SpMyo1 = molecular target: SpMyo1
# Method in brief: as §1
# SpNbp2 = molecular target: SpNbp2
# Method in brief: as §1
# SpPex13 = molecular target: SpPex13
# Method in brief: as §1
# SpRvs167 = molecular target: SpRvs167
# Method in brief: as §1
# SpSla1-D1-D2 = molecular target: SpSla1-D1-D2
# Method in brief: as §1
# SpSla1-D3 = molecular target: SpSla1-D3
# Method in brief: as §1
# AgAbp1 = molecular target: AgAbp1
# Method in brief: as §1
# AgBbc1 = molecular target: AgBbc1
# Method in brief: as §1
# AgBem1-D1 = molecular target: AgBem1-D1
# Method in brief: as §1
# AgBzz1-D1 = molecular target: AgBzz1-D1
# Method in brief: as §1
# AgBzz1-D2 = molecular target: AgBzz1-D2
# Method in brief: as §1
# AgCyk3 = molecular target: AgCyk3
# Method in brief: as §1
# AgFus1 = molecular target: AgFus1
# Method in brief: as §1
# AgHof1 = molecular target: AgHof1
# Method in brief: as §1
# AgHse1 = molecular target: AgHse1
# Method in brief: as §1
# AgLsb1 = molecular target: AgLsb1
# Method in brief: as §1
# AgLsb4 = molecular target: AgLsb4
# Method in brief: as §1
# AgMyo5 = molecular target: AgMyo5
# Method in brief: as §1
# AgNbp2 = molecular target: AgNbp2
# Method in brief: as §1
# AgRvs167 = molecular target: AgRvs167
# Method in brief: as §1
# AgSho1 = molecular target: AgSho1
# Method in brief: as §1
# AgSla1-D1-D2 = molecular target: AgSla1-D1-D2
# Method in brief: as §1
# AgSla1-D3 = molecular target: AgSla1-D3
# Method in brief: as §1
# CaAbp1-D1 = molecular target: CaAbp1-D1
# Method in brief: as §1
# CaAbp1-D2 = molecular target: CaAbp1-D2
# Method in brief: as §1
# CaBbc1 = molecular target: CaBbc1
# Method in brief: as §1
# CaBem1-D1 = molecular target: CaBem1-D1
# Method in brief: as §1
# CaBzz1-D1 = molecular target: CaBzz1-D1
# Method in brief: as §1
# CaBzz1-D2 = molecular target: CaBzz1-D2
# Method in brief: as §1
# CaCyk3 = molecular target: CaCyk3
# Method in brief: as §1
# CaFus1 = molecular target: CaFus1
# Method in brief: as §1
# CaHof1 = molecular target: CaHof1
# Method in brief: as §1
# CaHse1 = molecular target: CaHse1
# Method in brief: as §1
# CaLsb1 = molecular target: CaLsb1
# Method in brief: as §1
# CaLsb4 = molecular target: CaLsb4
# Method in brief: as §1
# CaMyo5 = molecular target: CaMyo5
# Method in brief: as §1
binder,measurement,setting,value
SRYRRPLTLLLLKPF,SPOT peptide array binding signal intensity,CaNbp2,870
same,SPOT peptide array binding signal intensity,CaRvs167,66.8
same,SPOT peptide array binding signal intensity,CaRvs167-3,141
same,SPOT peptide array binding signal intensity,CaSho1,493
same,SPOT peptide array binding signal intensity,CaSla1-D1-D2,≤ 0
same,SPOT peptide array binding signal intensity,CaSla1-D3,39.2
same,SPOT peptide array binding signal intensity,ScAbp1,83
same,SPOT peptide array binding signal intensity,ScBbc1,2.5
same,SPOT peptide array binding signal intensity,ScBem1-D1,10
same,SPOT peptide array binding signal intensity,ScBzz1-D1,13
same,SPOT peptide array binding signal intensity,ScBzz1-D2,74.5
same,SPOT peptide array binding signal intensity,ScCyk3,28
same,SPOT peptide array binding signal intensity,ScFus1,546
same,SPOT peptide array binding signal intensity,ScHof1,1
same,SPOT peptide array binding signal intensity,ScHse1,2310
same,SPOT peptide array binding signal intensity,ScLsb1,12.5
same,SPOT peptide array binding signal intensity,ScLsb2,2
same,SPOT peptide array binding signal intensity,ScLsb3,107
same,SPOT peptide array binding signal intensity,ScLsb4,31.5
same,SPOT peptide array binding signal intensity,ScMyo3,0.5
same,SPOT peptide array binding signal intensity,ScMyo5,0.5
same,SPOT peptide array binding signal intensity,ScNbp2,234
same,SPOT peptide array binding signal intensity,ScPex13,1
same,SPOT peptide array binding signal intensity,ScRvs167,11
same,SPOT peptide array binding signal intensity,ScSho1,648
same,SPOT peptide array binding signal intensity,ScSla1-D1-D2,1
same,SPOT peptide array binding signal intensity,ScSla1-D3,8
same,SPOT peptide array binding signal intensity,SpAbp1-D1,199
same,SPOT peptide array binding signal intensity,SpBbc1,6.25
same,SPOT peptide array binding signal intensity,SpBzz1-D1,18
same,SPOT peptide array binding signal intensity,SpBzz1-D2,≤ 0
same,SPOT peptide array binding signal intensity,SpCyk3,4
same,SPOT peptide array binding signal intensity,SpHof1,144
same,SPOT peptide array binding signal intensity,SpHof1-2,21.8
same,SPOT peptide array binding signal intensity,SpHof1-3,686
same,SPOT peptide array binding signal intensity,SpHse1,643
same,SPOT peptide array binding signal intensity,SpLsb1,3
same,SPOT peptide array binding signal intensity,SpLsb4,67
same,SPOT peptide array binding signal intensity,SpMyo1,4.5
same,SPOT peptide array binding signal intensity,SpNbp2,374
same,SPOT peptide array binding signal intensity,SpPex13,11.5
same,SPOT peptide array binding signal intensity,SpRvs167,13.8
same,SPOT peptide array binding signal intensity,SpSla1-D1-D2,5
same,SPOT peptide array binding signal intensity,SpSla1-D3,6.5
SKIRPTPRKPSRMAT,SPOT peptide array binding signal intensity,AgAbp1,1550
same,SPOT peptide array binding signal intensity,AgBbc1,642
same,SPOT peptide array binding signal intensity,AgBem1-D1,47
same,SPOT peptide array binding signal intensity,AgBzz1-D1,77
same,SPOT peptide array binding signal intensity,AgBzz1-D2,53
same,SPOT peptide array binding signal intensity,AgCyk3,3
same,SPOT peptide array binding signal intensity,AgFus1,40
same,SPOT peptide array binding signal intensity,AgHof1,69.2
same,SPOT peptide array binding signal intensity,AgHse1,263
same,SPOT peptide array binding signal intensity,AgLsb1,69.2
same,SPOT peptide array binding signal intensity,AgLsb4,176
same,SPOT peptide array binding signal intensity,AgMyo5,7
same,SPOT peptide array binding signal intensity,AgNbp2,1050
same,SPOT peptide array binding signal intensity,AgRvs167,9.17
same,SPOT peptide array binding signal intensity,AgSho1,39.5
same,SPOT peptide array binding signal intensity,AgSla1-D1-D2,100
same,SPOT peptide array binding signal intensity,AgSla1-D3,23.8
same,SPOT peptide array binding signal intensity,CaAbp1-D1,3050
same,SPOT peptide array binding signal intensity,CaAbp1-D2,5280
same,SPOT peptide array binding signal intensity,CaBbc1,806
same,SPOT peptide array binding signal intensity,CaBem1-D1,34.5
same,SPOT peptide array binding signal intensity,CaBzz1-D1,270
same,SPOT peptide array binding signal intensity,CaBzz1-D2,208
same,SPOT peptide array binding signal intensity,CaCyk3,108
same,SPOT peptide array binding signal intensity,CaFus1,208
same,SPOT peptide array binding signal intensity,CaHof1,2.5
same,SPOT peptide array binding signal intensity,CaHse1,30.5
same,SPOT peptide array binding signal intensity,CaLsb1,2.75
same,SPOT peptide array binding signal intensity,CaLsb4,2040
same,SPOT peptide array binding signal intensity,CaMyo5,8.5
same,SPOT peptide array binding signal intensity,CaNbp2,437
same,SPOT peptide array binding signal intensity,CaRvs167,110
same,SPOT peptide array binding signal intensity,CaRvs167-3,23
same,SPOT peptide array binding signal intensity,CaSho1,60
same,SPOT peptide array binding signal intensity,CaSla1-D1-D2,1470
same,SPOT peptide array binding signal intensity,CaSla1-D3,104
same,SPOT peptide array binding signal intensity,ScAbp1,1260
same,SPOT peptide array binding signal intensity,ScBbc1,73.5
same,SPOT peptide array binding signal intensity,ScBem1-D1,14
same,SPOT peptide array binding signal intensity,ScBzz1-D1,32.5
same,SPOT peptide array binding signal intensity,ScBzz1-D2,39
same,SPOT peptide array binding signal intensity,ScCyk3,25
same,SPOT peptide array binding signal intensity,ScFus1,21
same,SPOT peptide array binding signal intensity,ScHof1,10
same,SPOT peptide array binding signal intensity,ScHse1,1130
same,SPOT peptide array binding signal intensity,ScLsb1,328
same,SPOT peptide array binding signal intensity,ScLsb2,3.5
same,SPOT peptide array binding signal intensity,ScLsb3,2130
same,SPOT peptide array binding signal intensity,ScLsb4,117
same,SPOT peptide array binding signal intensity,ScMyo3,0.5
same,SPOT peptide array binding signal intensity,ScMyo5,4
same,SPOT peptide array binding signal intensity,ScNbp2,1100
same,SPOT peptide array binding signal intensity,ScPex13,124
same,SPOT peptide array binding signal intensity,ScRvs167,865
same,SPOT peptide array binding signal intensity,ScSho1,346
same,SPOT peptide array binding signal intensity,ScSla1-D1-D2,2180
same,SPOT peptide array binding signal intensity,ScSla1-D3,202
same,SPOT peptide array binding signal intensity,SpAbp1-D1,1300
same,SPOT peptide array binding signal intensity,SpBbc1,27.5
same,SPOT peptide array binding signal intensity,SpBzz1-D1,284
same,SPOT peptide array binding signal intensity,SpBzz1-D2,1.5
same,SPOT peptide array binding signal intensity,SpCyk3,6
same,SPOT peptide array binding signal intensity,SpHof1,107
same,SPOT peptide array binding signal intensity,SpHof1-2,43
same,SPOT peptide array binding signal intensity,SpHof1-3,235
same,SPOT peptide array binding signal intensity,SpHse1,180
same,SPOT peptide array binding signal intensity,SpLsb1,5
same,SPOT peptide array binding signal intensity,SpLsb4,3850
same,SPOT peptide array binding signal intensity,SpMyo1,9.5
same,SPOT peptide array binding signal intensity,SpNbp2,178
same,SPOT peptide array binding signal intensity,SpPex13,30
same,SPOT peptide array binding signal intensity,SpRvs167,957
same,SPOT peptide array binding signal intensity,SpSla1-D1-D2,33
same,SPOT peptide array binding signal intensity,SpSla1-D3,49.5
